Screening data as filed in PubChem BioAssay.
ATXN2 expr inh: Primary qHTS for Inhibitors of ATXN expression; HEK-293 ATXN2-luciferase reporter, luminescence, 24 h; Potency, µM (highest dose often 57 µM), for the others: top-dose activity change, negative = inhibition, most hits filed as inhibitors; 360,000 tested, 0.72% active; AID 1745845, 2022; also: potency is read from the fitted curve at half-maximal effect; % is scaled to controls: 0 for no effect and ±100 for the full control effect; nearly all actives have a fitted effect of over 55% in size
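qHTS (up to 57 uM final) was run with 24 h compound exposure of reporter cells at 37 °C. Each well was multiplexed: SteadyGlo luminescence measured ATXN2-luciferase expression after a fluorogenic Gly-Phe-AFC viability readout (25 uM final).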
S2 tox: Viability Counterscreen for Primary qHTS for Inhibitors of ATXN expression | S2 cells (HEK-293 line with an ATXN2-luciferase reporter) viability, CellTiter-Fluor protease fluorescence, 24 h | Potency, µM (titrated, usually from 56.7 µM), hits mostly cytotoxic | 400,000 tested, 0.49% active | AID 651635, 2014; also: potency is read from the fitted curve at half-maximal effect; nearly all actives have a fitted effect of over 40% in size
HepG2 tox: qHTS for Inhibitors of TGF-b: Cytotox Counterscreen; HepG2 CAGA-GFP viability, ATP luminescence, 18 h; AID 588856, 2011; Potency, µM (titrated, usually from 46.1 µM), for the others: top-dose activity change, negative = cytotoxicity, hits mostly cytotoxic; 410,000 tested, 0.76% active; also: potency is read from the fitted curve at half-maximal effect
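CellTiter-Glo luminescence gave cytotoxicity after 18 hours at 37 degrees C. The cells were HepG2 CAGA-GFP in 1% FBS DMEM, stimulated with 500 pg/mL TGF-beta after compound addition. %Activity was normalised to no-cell wells (complete cell-killing) and DMSO (no toxicity), and curves were fitted and classified.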
IL1B secr inh: qHTS for Inhibitors of Inflammasome Signaling: IL-1-beta AlphaLISA Primary Screen. THP-1 LPS/ATP IL-1B secretion, AlphaLISA, 16 h; hits give low values. activity change, % at 57.5 µM. 360,000 tested, 4.7% active. AID 743279, 2014; in the data active = activity change below about -50%; inconclusive = mostly about -30% to -49%; also: % is scaled to controls: 0 for no effect and ±100 for the full control effect
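Secreted IL-1B measured by AlphaLISA bead assay after 16 h compound exposure of THP-1 cells; compounds (final up to 57.5 uM) added 1 h before LPS (250 ng/mL) and ATP (1.25 mM) stimulation; lower signal means less secretion.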
TGFb SMAD3 inh: qHTS for Inhibitors of TGF-b; AID 588855, 2011; Potency, µM (titrated, usually from 46.1 µM), for inactives: top-dose activity, negative = inhibition, most hits filed as inhibitors; HepG2 CAGA-GFP TGF-b/SMAD3 reporter, GFP fluorescence, 18 h; TGF-beta stimulated, 500 pg/mL final; 410,000 tested, 1.2% active; also: potency is read from the fitted curve at half-maximal effect; % is scaled to controls: 0 for no effect and ±100 for the full control effect; nearly all actives have a fitted effect of over 65% in size
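Using HEPG2 CAGA-GFP reporter cells at 1000 cells/well, we pinned test compounds, stimulated with recombinant TGF-beta (500 pg/mL final) and measured total well GFP after 18 h.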
SKNSH spheroid: qHTS of pediatric cancer cell lines to identify multiple opportunities for drug repurposing: Orthogonal 3D viability screen for SK-N-SH cells; shares compounds with ATXN2 expr inh; Potency, µM (top dose mostly 30.7 µM), usual class: inhibitors; 65 tested, 70% active; SK-N-SH 3D spheroid viability, PI/Hoechst imaging, 72 h
SJ-GBM2 3D tox: qHTS of pediatric cancer cell lines to identify multiple opportunities for drug repurposing: Orthogonal 3D viability screen for SJ-GBM2 cells; 65 tested, 80% active; shares compounds with ATXN2 expr inh; SJ-GBM2 3D spheroid viability, PI/Hoechst imaging, 72 h; Potency, µM (highest dose often 30.7 µM), actives largely listed as inhibitors; AID 1347136, 2019
Daoy 3D tox: qHTS of pediatric cancer cell lines to identify multiple opportunities for drug repurposing: Orthogonal 3D viability screen for Daoy cells. shares compounds with ATXN2 expr inh. Daoy 3D spheroid viability, PI/Hoechst imaging, 72 h. Potency, µM (highest dose often 30.7 µM), usual class: inhibitors. 65 tested, 50% active. AID 1347137, 2019
TC32 3D casp: qHTS of pediatric cancer cell lines to identify multiple opportunities for drug repurposing: Orthogonal 3D caspase screen for TC32 cells; TC32 3D spheroids, caspase-3/7 fluorescence imaging, 24 h; shares compounds with ATXN2 expr inh; AID 1347138, 2019; Potency, µM (series often up to 30.7 µM), hits mostly inhibitors; 65 tested, 30% active
TC32 spheroid: qHTS of pediatric cancer cell lines to identify multiple opportunities for drug repurposing: Orthogonal 3D viability screen for TC32 cells; shares compounds with ATXN2 expr inh; TC32 3D spheroid viability, PI/Hoechst imaging, 72 h; Potency, µM (doses to about 30.7 µM), usual class: inhibitors; 65 tested, 60% active
MG63 spheroid: qHTS of pediatric cancer cell lines to identify multiple opportunities for drug repurposing: Orthogonal 3D viability screen for MG 63 (6-TG R) cells; shares compounds with ATXN2 expr inh; AID 1347140, 2019; Potency, µM (top dose mostly 30.7 µM), most hits filed as inhibitors; MG-63 (6-TG R) 3D spheroid viability, PI/Hoechst imaging, 72 h; 65 tested, 50% active
RD spheroid: qHTS of pediatric cancer cell lines to identify multiple opportunities for drug repurposing: Orthogonal 3D viability screen for RD cells; shares compounds with ATXN2 expr inh; RD rhabdomyosarcoma 3D spheroid viability, PI/Hoechst imaging, 72 h; Potency, µM (top dose mostly 30.7 µM), hits mostly inhibitors; 65 tested, 50% active; AID 1347141, 2019
Active calls of the source: *; i = inactive; ? = inconclusive; . = no result shown. Only a sample is shown. Unless noted, calls follow the shape of the dose curve; as a rule, active = well fitted curve in the direction sought with a large enough effect; inconclusive = small, poorly fitted or top-dose-only effect, or another doubt; inactive = no such curve, though single readings can be large; an effect the other way counts as inactive or inconclusive.

SMILES	ATXN2 expr inh	S2 tox	HepG2 tox	IL1B secr inh	TGFb SMAD3 inh	others
Cc1cc(-n2c(/C=C/c3cccs3)nc3ccccc3c2=O)ccc1Br	.	.	-10%	.	-2%
CCN(CC)CCNC(=O)c1c(O)c2ccccc2n(Cc2ccccc2)c1=O	-22%	?	-20%	-6	-17%
COc1ccc(C[C@H]2c3cc(OC)c(OC)cc3CCN2C)cc1OC	.	i	.	.	.
CC(=O)[C@@H]1CC[C@@H]2[C@@H]3CCC4=CC(=O)CC[C@@]4(C)[C@H]3CC[C@]21C	.	i	.	.	.
CS(=N)(=O)CC[C@@H](N)C(=O)O (some centres not stated)	.	i	.	.	.
Cc1ccccc1-n1nc(C)c2c1NC(=O)CSC2c1ccccc1C(F)(F)F (configuration not stated)	?	?	-39%	.	?
CN(C)c1ccc(C(=O)N/N=C/C23CC[C@@H](O)CC2(O)CC[C@@H]2[C@@H]3CCC3(C)C(C4=CC(=O)OC4)CCC23O)cc1 (some centres not stated)	.	?	-87%	?	?
Cc1cccc(Cc2cnc[nH]2)c1C	2%	i	.	.	.
COc1cc([C@@H]2c3cc4c(cc3[C@H](O)[C@H]3COC(=O)[C@H]23)OCO4)cc(OC)c1OC	-4%	?	-4%	63	-37%	SKNSH spheroid=0.023µM*;SJ-GBM2 3D tox=0.036µM*;Daoy 3D tox=?;TC32 3D casp=0.057µM*;TC32 spheroid=0.057µM*;MG63 spheroid=?;RD spheroid=0.046µM*
C[C@H]1COC(=O)[C@@H](Cc2ccc(F)cc2)CC/C=C/C[C@@H](CC(=O)N(CCO)Cc2ccccc2)C(=O)N1	-14%	?	-12%	4	-13%
CC(=O)c1c(C)n(Cc2ccccc2)c2ccc(O)cc12	.	i	-21%	-29	1%
Cc1cc(OCC(=O)N2CCN(CCc3ccccn3)CC2)cc(C)c1Cl	-16%	?	-33%	.	?
CC(C)C[C@H]1C(=O)N2CCC[C@H]2[C@]2(O)O[C@](NC(=O)[C@@H]3C=C4c5cccc6[nH]c(Br)c(c56)CC4N(C)C3)(C(C)C)C(=O)N12 (some centres not stated)	-37%	i	-20%	?	-27%
Cc1ccc(-n2nc(C)c3c2NC(=O)CSC3c2ccc(O)cc2)cc1Cl (configuration not stated)	0%	?	-13%	.	-26%
CC(=O)c1ccc2c(c1)N(CCCN(C)C)c1ccccc1S2	?	?	-23%	0	32%
O=C(CCCOc1ccc(Cl)cc1Cl)Nc1cc(S(=O)(=O)N2CCOCC2)ccc1N1CCOCC1	-21%	?	3%	?	?
O=C(Nc1ccccc1C(F)(F)F)c1cccn(Cc2ccccc2)c1=O	11%	i	2%	.	19%
O=C(CCN1CCN(CCO)CC1)N1c2ccccc2Sc2ccc(C(F)(F)F)cc21	-22%	i	-22%	?	-8%
CC(C)c1ccc(NC(=O)CN2C(=O)CN=C(c3ccccc3)c3ccccc32)cc1	7%	?	5%	.	-1%
CC(C)(C)NC[C@H](O)c1cc(Cl)c(N)c(Cl)c1	.	i	.	.	.
N#Cc1cc2c(nc1SCC(=O)Nc1ccc(C(F)(F)F)cc1)C1CCN2CC1	.	.	-35%	.	?
CCCCCCN1CCN(c2ccccc2Cl)CC1	.	i	-8%	46	-3%
O=C1CN=C(c2ccccc2Cl)c2cc(Cl)ccc2N1Cc1cccc(Cl)c1	?	?	-11%	.	-3%
CO[C@H]1C=C2CCN(C)[C@@H]2[C@@H]2c3cc4c(cc3C(=O)O[C@H]21)OCO4	.	i	.	.	.
CN1CCC(OC(=O)Cc2ccccc2)CC1	.	i	21%	13	9%
COc1cccc2c1C(=O)c1c(O)c3c(c(O)c1C2=O)C[C@@](O)(C(=O)CO)C[C@@H]3O[C@H]1C[C@H](N)[C@H](OC2CCCCO2)[C@H](C)O1 (some centres not stated)	1.5µM*	.	-14%	.	?	SKNSH spheroid=0.29µM*;SJ-GBM2 3D tox=0.72µM*;Daoy 3D tox=1.4µM*;TC32 3D casp=1.4µM*;TC32 spheroid=1µM*;MG63 spheroid=?;RD spheroid=?
CC(C)(N)Cc1ccc(Cl)cc1	-8%	i	.	.	.
Cc1cc(=O)oc2c1c(C)nn2-c1nn[nH]n1	1%	?	-8%	23	9%
CCCCn1nnnc1C(C1CC1)N1CCC2(CC1)C(=O)NCN2c1ccccc1 (configuration not stated)	-7%	?	-1%	3	?
CC/C(=C(\c1ccc(O)cc1)c1ccc(OCCN(C)C)cc1)c1ccccc1	?	.	-97%	12	?
